This is a sample that favours compounds with a hit; in the whole collection about 12% have one here.
RORg inh: ROR gamma (mouse) transcription inhibition; Drosophila S2 Gal4-RORgamma UAS-luciferase reporter, 20 h; Potency, µM (doses to about 53.6 µM), for inactives: top-dose activity change, negative = inhibition, usual class: inhibitors; 5.4% of 310,000 active; AID 2551; note: nearly all actives have a fitted effect of over 60% in size
Target sequence (P51450 whole entry, looked up, the tested form may be a part): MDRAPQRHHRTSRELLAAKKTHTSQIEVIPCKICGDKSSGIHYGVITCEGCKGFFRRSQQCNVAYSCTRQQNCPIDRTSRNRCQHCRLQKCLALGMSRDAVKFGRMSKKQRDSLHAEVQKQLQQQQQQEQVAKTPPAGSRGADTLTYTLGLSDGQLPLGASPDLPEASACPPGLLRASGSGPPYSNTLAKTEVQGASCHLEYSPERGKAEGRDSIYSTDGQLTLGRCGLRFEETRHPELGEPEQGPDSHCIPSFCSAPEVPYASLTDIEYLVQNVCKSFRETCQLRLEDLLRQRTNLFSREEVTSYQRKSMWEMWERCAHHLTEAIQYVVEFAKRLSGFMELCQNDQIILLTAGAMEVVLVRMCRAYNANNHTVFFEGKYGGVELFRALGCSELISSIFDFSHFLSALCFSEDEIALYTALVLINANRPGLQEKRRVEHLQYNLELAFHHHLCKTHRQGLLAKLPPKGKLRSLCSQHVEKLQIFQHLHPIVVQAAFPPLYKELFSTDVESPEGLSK
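Schneider cells (Drosophila), stable Gal4 DBD–ROR gamma + UAS-luc; 1 hr cmpd preincubation; Cu2+ induction 700 uM final; 20 hr ambient; luminescence.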
PLK1 PBD inh: inhibitors of human PLK1 polo-box domain binding; Potency, µM, for the others: max response, negative = inhibition, actives largely listed as inhibitors; 2.8% of 360,000 active; P53350; AID 720504; Plk1 PBD binding of FITC phosphopeptide, fluorescence polarization; note: series mostly up to about 57 µM; nearly all actives have a fitted effect of over 65% in size
ALDH1A1 inh: ALDH1A1 (human) enzyme inhibition; AID 1030; 7.3% of 220,000 active; Potency, µM (doses to about 75.3 µM), inactives show at the top dose activity, negative = inhibition, usual class: inhibitors; Purified ALDH1A1, NADH fluorescence, propionaldehyde substrate; P00352; active = well fitted inhibition curve with a large enough effect, not every such curve was filed as active; inconclusive = small, poorly fitted or top-dose-only effect, or another doubt; inactive = no such curve, though single readings can be large or run the other way;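 note: plate controls were no enzyme wells and a reference inhibitor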
Gal4-VP16 FLuc: counter-screen for ROR gamma inhibitors: Gal4-VP16 reporter. 3.5% of 310,000 active. Drosophila S2 Gal4-VP16 UAS-luciferase, luminescence, 20 h. Potency, µM (doses to about 53.6 µM), inactives show at the highest dose activity, negative = inhibition, actives largely listed as inhibitors;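 note: Gal4-VP16 expression switched on by copper sulfate through the metallothionein promoter; nearly all actives have a fitted effect of over 50% in size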
Sfp inh: inhibitors of Bacillus subtilis Sfp phosphopantetheinyl transferase; Q9F4F7; Biochemical Sfp PPTase activity, qHTS; Potency, µM, for inactives: largest response in the series, negative = inhibition, hits mostly inhibitors; 3.5% of 310,000 active;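 note: the enzyme is Sfp with the accession as filed and its product quenches rhodamine fluorescence; 0% = enzyme reaction without inhibitor and -100% = no enzyme wells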
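Fluorescence-quenching assay: 15 nM Sfp-PPTase preincubated 15 min at room temperature with compound, then 5 uM rhodamine-CoA and 12.5 uM BHQ-2-labelled YbbR peptide added. Fluorescence (ex 525/em 598 nm) read at start and after 30 min; difference gives rate.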
* marks the source's active call; other numbers are inactive results; ? = inconclusive; / = no result given; [ ] = another dose, or the depositor's remark. Unless noted, calls come from the whole dose curve; as a rule, active = well fitted curve in the direction sought with a large enough effect; inconclusive = small, poorly fitted or top-dose-only effect, or another doubt; inactive = no such curve, though single readings can be large; an effect the other way counts as inactive or inconclusive. Unless noted, % is set by controls: 0 for no effect and ±100 for the full control effect; potency is the fitted concentration of half-maximal effect.

SMILES	RORg inh	PLK1 PBD inh	ALDH1A1 inh	Gal4-VP16 FLuc	Sfp inh
CCOC(=O)N1CCN(C(=O)c2ccc3c(SCC(=O)O)c4c(nc3c2)CCCC4)CC1	11%	-14%	-6%	-5%	14%
CCNc1ncc2nc(C)c(=O)n(C[C@H]3CCCO3)c2n1	-10%	/	?	-3%	21%
C[C@@H]1CN(Cc2nc(-c3cccs3)no2)C[C@H](C)O1	10%	?	-5%	-6%	5%
Cc1nc2ccc(Br)cn2c1C(=O)N/N=C\c1ccc(C(C)C)cc1	5.6µM*	-9%	/	5µM*	12%
CCOc1cc(/C=N/Nc2cc(C)nc(-n3nc(C)cc3C)n2)ccc1O	?	-3%	/	18µM*	1%
CCN(CC)c1ccc(C=Nc2cc(C)ccc2C)c(O)c1	-6%	-2%	?	-24%	-7%
Cn1ccnc1SCC(=O)c1cc2ccccc2o1	?	?	20µM*	8%	-21%
CCC(C)N=C1Sc2nc3ccc(C)cc3cc2CN1CCOC (stereo not given)	-74%	24µM*	14µM*	2%	45µM*
CCOC(=O)C1CCN(S(=O)(=O)c2ccc3c(c2)NC(=O)C(C)S3)CC1 (stereo not given)	14%	-9%	/	-9%	9%
COc1ccc(C2/C(=C(/O)c3ccc(F)cc3)C(=O)C(=O)N2c2ccccn2)cc1OC (stereo not given)	-1%	12µM*	/	8%	11%
CCN(CC)CCn1c(=S)[nH]c2ccccc2c1=O	-35%	-10%	4%	6%	6%
CCOC(=O)CSc1n[nH]c(-c2ccco2)n1	0%	30µM*	1%	-13%	5%
CC(C)C(C(=O)Nc1nccs1)N1C(=O)c2ccccc2C1=O (stereo not given)	-10%	21µM*	6%	-3%	8%
S=C(NCCOCCOCCNC(=S)Nc1ccccc1)Nc1ccccc1	5µM*	-5%	13µM*	?	3%
CCCC(=O)N(C)c1nnc(-c2ccc(OC)cc2)s1	?	?	28µM*	12%	-12%
O=C(NCc1ccc(F)cc1)N1CCc2ccccc2C1	?	-4%	/	?	11%
CCC(=O)N1CCN(c2ccc(NC(=O)c3ccc(N4CCOCC4)c([N+](=O)[O-])c3)cc2)CC1	1%	0%	/	4%	14%
CC(C)Oc1ccc(/C=N/NC(N)=S)cc1	5µM*	-3%	-4%	2.8µM*	2%
CCCc1cc(C(N)=O)c(NC(=O)C2CCCO2)s1 (stereo not given)	5%	11µM*	14µM*	1%	-80%
NC(=O)CN1CCN(S(=O)(=O)c2ccc(Br)cc2)CC1	-23%	-27%	26%	-2%	12%
COC(=O)c1ccc(C(/C=C/[C@@H](C)C(=O)N[C@H](C)CO)NC(=O)OCc2ccccc2)cc1 (stereo not given in full)	-1%	/	-7%	19%	14%
CCN(CC)C(=O)Cn1cc(SCC(=O)NC2CCCCC2)c2ccccc21	/	-8%	/	/	/
COc1cnc(-c2ccccn2)nc1Oc1cccc(Cl)c1	2.8µM*	4%	-5%	16µM*	8%
Cc1ccc(S(=O)(=O)Nc2ccc(-c3cn4ccc(C)cc4n3)cc2)cc1	?	?	-3%	-1%	-1%
CCCc1nc2ccc(C(=O)OC)cn2c1Cc1ccc(C)cc1	/	-12%	/	/	/
SMILES	RORg inh	PLK1 PBD inh	ALDH1A1 inh	Gal4-VP16 FLuc	Sfp inh
CCC1=C2CC[C@H]3C(=O)NC(=O)[C@H]3[C@H]2[C@@]2(C)C(=NCCc3c[nH]c4ccccc34)OC(=O)N2C1=O	0%	/	-5%	-6%	13%
O=C(N/N=C/c1ccc(Br)cc1)c1ccc(NC(=O)c2ccccc2)cc1	/	0%	/	/	/
N#CC1=C(N)OC2=C(CC/C2=C\c2ccc(F)cc2)C1c1ccc(F)cc1 (stereo not given)	2%	/	-39%	-6%	11%
CCOC(=O)CN(Cc1ccccc1)S(=O)(=O)c1ccc(NC(C)=O)cc1	-7%	-5%	5.6µM*	-7%	8%
CC(=O)Nc1cc([N+](=O)[O-])ccc1OCc1ccccc1	/	-4%	/	/	/
Cc1ccc(CNCC2CCCO2)s1 (stereo not given)	7%	-12%	-16%	-12%	13%
O=[N+]([O-])c1ccc(COc2ccc(-c3[nH]ncc3-c3ccccc3)c(O)c2)cc1	7.1µM*	5%	5%	5.6µM*	14%
Cc1ccc(S(=O)(=O)c2nc(S(=O)(=O)CCO)sc2N2CCOCC2)cc1	1%	30µM*	/	0%	7%
O=C1/C(=C\c2cccc(O)c2O)SC(=S)N1Cc1ccccc1	-25%	3µM*	/	?	40µM*
O=C(/C=C/c1ccccc1)OC1CC(O)C2(O)C=CO[C@@H](OC3OC(CO)C(O)C(O)C3O)C12 (stereo not given in full)	-2%	/	-2%	-13%	21%
Cc1onc(-c2ccccc2)c1C(=O)NNC(=S)NC(=O)c1ccc(Br)cc1	4.5µM*	-25%	?	3.5µM*	10%
Cc1ccc(S(=O)(=O)N/N=C/c2ccc(OS(=O)(=O)c3ccc(C)c([N+](=O)[O-])c3)cc2)cc1	18%	-17%	5µM*	-5%	26%
CCNC(=S)Nc1cc2oc3ccccc3c2cc1OC	21%	-7%	/	14%	26%
CCOCCCn1c(=N)c(C(N)=S)cc2c(=O)n3cccc(C)c3nc21	-105%	?	?	14µM*	-109%
CCOCCCNC(=S)NCCNc1nc2c(C)cccc2cc1C#N	0.25µM*	-12%	?	3.2µM*	50µM*
CN(c1ccc(Cl)cc1)c1cc2c(c3c1ccn3C)C1CCC2O1 (stereo not given)	/	-6%	/	/	/
CC1CCc2cc(F)ccc2N1S(=O)(=O)c1ccc(F)cc1 (stereo not given)	10µM*	-16%	/	1%	8%
C=C(CCO)C1=CCN(S(=O)(=O)C(C)(C)C)[C@H]1CCO	/	-9%	/	/	/
S=C(NCC1(c2ccccc2)CCCC1)Nc1ccccc1	1.6µM*	3%	/	6.3µM*	1%
O=C(NCc1ccco1)Nc1cccs1	-15%	-11%	28µM*	-2%	18µM*
CCOC(=O)c1cc(C(=O)OCC)c2ccccn2c1=O	-17%	-2%	?	0%	6%
CCCCCS(=O)(=O)CCCCCCCCCCn1c(-c2ccc(O)cc2)c(C)c2cc(O)ccc21	?	/	?	20µM*	44%
Cc1ccc(S(=O)(=O)Nc2ccc3c(c2)OCCO3)cc1	42%	-12%	4%	1%	23%
Cc1ccc(C)c(CC(=O)N2CCCCC2c2cc(C(=O)Nc3cccc(C#N)c3)no2)c1 (stereo not given)	/	-6%	/	/	/
CC(C)c1ccccc1OCCCCCNCCO	0%	-2%	18µM*	-1%	3%
